Laboratory results as given in PubChem BioAssay (NCATS).
Inconclusive results are not listed. Calls of active or inactive are those of the source. The call rests on the fitted dose curve; in most records, active means well fitted curve in either direction with a large enough effect (not every such curve was filed as active); inconclusive means small, poorly fitted or top-dose-only effect, or another doubt; inactive means flat fitted curve, though single readings scatter.

Target: Mitogen-activated protein kinase 10 (Mus musculus) (UniProt Q61831)
Assay: JNK3 AlphaScreen Assay (AID 530);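 further: kinase came from lysate of stimulated human HepG2 cells; signal reports phosphorylation of biotinylated GST-cJun 1-79 at Ser73 with 10 µM ATP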
Conditions: JNK3 lysate, c-Jun phosphorylation; series mostly up to 57.1 µM
How it was run: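 Compound titrations were preincubated 15 minutes at room temperature with substrate, antibody and pre-activated JNK3-containing HepG2 lysate. Reactions were started with 10 uM ATP and stopped with EDTA-containing bead buffer for AlphaScreen detection.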

Potency, inactive:
CC(C)C[C@@H](CC(=O)N[C@H](CC(=O)N[C@@H]1CCCC[C@H]1C(=O)N[C@H](CC(=O)N[C@@H](CCC(=O)O)CC(=O)O)CC(C)C)C(C)C)NC(=O)[C@@H]1CCCC[C@H]1N
COC(=O)[C@H]1C[C@@H]1[C@H](NC(=O)c1ccccc1)c1ccccc1
CCC/C=C(\CCC)C(NS(=O)(=O)c1ccc(C(F)(F)F)cc1)c1ccc(-c2ccccc2)cc1 (configuration not stated)
COC(=O)[C@@H]1C[C@H]1[C@@H](NC(=O)c1ccccc1)c1ccccc1
O=C(NCc1cc(F)cc2c1OCCO2)[C@H]1C[C@@H]1[C@H](NP(=O)(c1ccccc1)c1ccccc1)c1ccccc1
C[C@@H](C(=O)Nc1ccc2ccccc2c1)[C@@H]1C[C@@]1(C)[C@@H](NC(=O)c1cnccn1)c1ccccc1
S=C(Nc1ccccc1)Nc1ccccc1C#Cc1ccccc1
OC1c2ccccc2-c2nc3ccccc3cc21 (configuration not stated)
CCC[C@@H]1C[C@@]1(CCC)C(NS(=O)(=O)c1cccc2cccnc12)c1ccc(Cl)cc1 (some centres not stated)
CC[C@H]1C2=C3C(CC[C@H]4C(OC)OC[C@](C)([C@@H]34)N(C(=O)OC(C)(C)C)C2)C(CO)C1CO (some centres not stated)
COC(=O)[C@H]1C[C@@H]1[C@H](NC(=O)OCc1ccccc1)c1ccccc1
c1ccc2c(c1)Cc1cc3ccccc3nc1-2
CCCCCC1=C2CNC(Cc3ccccc3)(C(=O)OC)C=C2C(C)C1=O (configuration not stated)
COC(=O)[C@@]1(Cc2ccc(F)cc2)[C@H]2c3cc(C(=O)N4CCCC4)n(Cc4cccc5ccccc45)c3C[C@H]2CN1C(=O)c1ccccc1
COC(=O)[C@@H]1C[C@H]1[C@@H](NC(=O)Oc1ccc(F)cc1)c1ccccc1
CCCC[C@@H]1C[C@H]1C(NC(=O)c1ccccc1)c1ccccc1 (some centres not stated)
CC[C@H]1C(=O)OC[C@@H]1Cc1cncn1C
CC[C@@H]1OC(=O)[C@@H](C)[C@H](O[C@@H]2C[C@@](C)(OC)[C@@H](O)[C@H](C)O2)[C@H](C)[C@H](O[C@@H]2O[C@@H](C)C[C@@H](N(C)C)[C@H]2O)[C@@](C)(O)C[C@H](C)C(=O)[C@@H](C)[C@H](O)[C@@]1(C)O
COC(=O)[C@@]1(Cc2ccc(OC)cc2)[C@H]2c3cc(C(=O)N(C)C)[nH]c3C[C@H]2CN1C(=O)c1ccccc1
CCC/C=C(\CCC)C(NS(=O)(=O)c1cccc2cccnc12)c1ccc(C(=O)OC)cc1 (configuration not stated)
COC(=O)[C@@]1(Cc2ccc(F)cc2)[C@H]2c3cc(C(=O)N4CCCC4)n(CCc4ccc(O)c(O)c4)c3C[C@H]2CN1C(=O)c1ccccc1
CC(C)C[C@@H](CC(=O)N[C@H](CC(=O)N[C@@H]1CCNC[C@H]1C(=O)N[C@H](CC(=O)N[C@@H](CCC(=O)O)CC(=O)O)Cc1ccccc1)C(C)C)NC(=O)[C@@H]1CNCC[C@H]1N
CC(C)[C@@H](CC(=O)N[C@@H]1CCNC[C@H]1C(=O)N[C@H](CC(=O)N[C@@H](CCC(=O)O)CC(=O)O)Cc1c[nH]c2ccccc12)NC(=O)C[C@H](Cc1ccccc1)NC(=O)[C@@H]1CNCC[C@H]1N
CCCC1(C(=O)OC)C=C2C(=C(C)C(=O)C2C)CN1 (configuration not stated)
CCCC[C@@H]1C[C@H]1C(NC(=O)c1ccco1)c1ccc(C(=O)OC)cc1 (some centres not stated)
COC(=O)[C@@]1(Cc2ccccc2)[C@H]2c3cc(C(=O)N4CCCC4)n(Cc4ccc(O)c(OC)c4)c3C[C@H]2CN1C(=O)c1ccccc1
C[C@@H](C(=O)Nc1ccc2ccccc2c1)[C@H]1C[C@]1(C)[C@H](NS(=O)(=O)c1ccc2ccccc2c1)c1ccccc1
